Measured values from PubChem BioAssay AID1159580 (chemical genetic matrix, 2015).
The whole screen tested about 5,500 compounds, of which about 2,000 (36%) were called active. Inconclusive results (about 18%) are left out. Cut-off read from the data, not from the text of the source: active = normalized growth mostly below about 0.91 (no sharp cut-off); inconclusive = no clear call, values can overlap the other calls; inactive = mostly above about 0.92. This is one part of the list.

Assay: chemical genetic growth profiling, strain panel (AID 1159580);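 note: tested at 20 µM; growth read once vehicle control cultures reached saturation at 30 °C; 1 = growth at the plate median or of vehicle wells; lower values mean less growth of the strain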
Details: growth OD

Measured: normalized growth

CC(=O)N[C@@H](CS)C(=O)O
inactive: S. cerevisiae deletion strains, locus YAL013W, strain DEP1, active compounds read low 1 | S. cerevisiae deletion strains, locus YAL021C, strain ccr4, active compounds read low 1.02 | S. cerevisiae deletion strains, locus YAL026C, strain drs2, active compounds read low 1 | S. cerevisiae deletion strains, locus YAL030W, strain snc1, active compounds read low 0.995 | S. cerevisiae deletion strains, locus YBL061C, strain skt5, active compounds read low 1.01 | S. cerevisiae deletion strains, locus YBR009C, strain hhf1, active compounds read low 1 | S. cerevisiae deletion strains, locus YBR021W, strain FUR4, active compounds read low 0.989 | S. cerevisiae deletion strains, locus YBR023C, strain chs3, active compounds read low 0.994 | S. cerevisiae deletion strains, locus YBR171W, strain sec66, active compounds read low 0.991 | S. cerevisiae deletion strains, locus YBR229C, strain ROT2, active compounds read low 1.01 | S. cerevisiae deletion strains, locus YBR231C, strain swc5, active compounds read low 1.01 | S. cerevisiae deletion strains, locus YBR279W, strain paf1, active compounds read low 1.01 | S. cerevisiae deletion strains, locus YCL011C, strain gbp2, active compounds read low 0.997 | S. cerevisiae deletion strains, locus YCL016C, strain dcc1, active compounds read low 0.998 | S. cerevisiae deletion strains, locus YCL029C, strain bik1, active compounds read low 1.03 | S. cerevisiae deletion strains, locus YCL061C, strain MRC1, active compounds read low 0.995 | S. cerevisiae deletion strains, locus YCL069W, strain vba3, active compounds read low 1.01 | S. cerevisiae deletion strains, locus YCR088W, strain abp1, active compounds read low 1 | S. cerevisiae deletion strains, locus YDL005C, strain med2, active compounds read low 0.992 | S. cerevisiae deletion strains, locus YDL035C, strain GPR1, active compounds read low 1 | S. cerevisiae deletion strains, locus YDL040C, strain nat1, active compounds read low 1.01 | S. cerevisiae deletion strains, locus YDL074C, strain BRE1, active compounds read low 1.01 | S. cerevisiae deletion strains, locus YDL101C, strain DUN1, active compounds read low 1.01 | S. cerevisiae deletion strains, locus YDL134C, strain PPH21, active compounds read low 0.997 | S. cerevisiae deletion strains, locus YDL185W, strain tfp1, active compounds read low 1.02 | S. cerevisiae deletion strains, locus YDL192W, strain arf1, active compounds read low 1.01 | S. cerevisiae deletion strains, locus YDR001C, strain nth1, active compounds read low 0.997 | S. cerevisiae deletion strains, locus YDR069C, strain doa4, active compounds read low 1.01 | S. cerevisiae deletion strains, locus YDR101C, strain arx1, active compounds read low 1.01 | S. cerevisiae deletion strains, locus YDR137W, strain rgp1, active compounds read low 1.02 | S. cerevisiae deletion strains, locus YDR159W, strain sac3, active compounds read low 1.01 | S. cerevisiae deletion strains, locus YDR162C, strain NBP2, active compounds read low 1.02 | S. cerevisiae deletion strains, locus YDR195W, strain ref2 0.985 | S. cerevisiae deletion strains, locus YDR297W, strain sur2, active compounds read low 0.99 | S. cerevisiae deletion strains, locus YDR318W, strain mcm21, active compounds read low 1.02 | S. cerevisiae deletion strains, locus YDR334W, strain swr1, active compounds read low 1 | S. cerevisiae deletion strains, locus YDR335W, strain msn5, active compounds read low 1.01 | S. cerevisiae deletion strains, locus YDR388W, active compounds read low 1.02 | S. cerevisiae deletion strains, locus YDR392W, strain spt3, active compounds read low 1.02 | S. cerevisiae deletion strains, locus YDR502C, strain sam2, active compounds read low 1.01 | S. cerevisiae deletion strains, locus YEL003W, strain gim4, active compounds read low 1.01 | S. cerevisiae deletion strains, locus YEL037C, strain rad23, active compounds read low 1 | S. cerevisiae deletion strains, locus YEL061C, strain CIN8 (second series), active compounds read low 0.988 | S. cerevisiae deletion strains, locus YEL061C, strain CIN8, active compounds read low 1.01 | S. cerevisiae deletion strains, locus YER015W, strain faa2, active compounds read low 1 | S. cerevisiae deletion strains, locus YER016W, strain bim1, active compounds read low 0.995 | S. cerevisiae deletion strains, locus YER110C, active compounds read low 1.03 | S. cerevisiae deletion strains, locus YER111C, strain swi4, active compounds read low 0.989 | S. cerevisiae deletion strains, locus YER155C, strain BEM2 (second series), active compounds read low 1.01 | S. cerevisiae deletion strains, locus YER155C, strain BEM2, active compounds read low 1.01 | S. cerevisiae deletion strains, locus YER167W, strain BCK2, active compounds read low 1.01 | S. cerevisiae deletion strains, locus YFR010W, strain ubp6, active compounds read low 0.983 | S. cerevisiae deletion strains, locus YGL078C, strain dbp3, active compounds read low 1.01 | S. cerevisiae deletion strains, locus YGL086W, strain mad1, active compounds read low 1.01 | S. cerevisiae deletion strains, locus YGL167C, strain pmr1, active compounds read low 0.995 | S. cerevisiae deletion strains, locus YGL173C, strain kem1, active compounds read low 1 | S. cerevisiae deletion strains, locus YGL227W, strain vid30, active compounds read low 1 | S. cerevisiae deletion strains, locus YGL240W, strain doc1, active compounds read low 0.964 | S. cerevisiae deletion strains, locus YGL248W, strain PDE1, active compounds read low 1.02 | S. cerevisiae deletion strains, locus YGL253W, strain hxk2, active compounds read low 1.02 | S. cerevisiae deletion strains, locus YGR135W, strain pre9, active compounds read low 1.02 | S. cerevisiae deletion strains, locus YGR252W, strain gcn5, active compounds read low 0.999 | S. cerevisiae deletion strains, locus YHR013C, strain ard1, active compounds read low 1.02 | S. cerevisiae deletion strains, locus YHR027C, strain rpn1, active compounds read low 1.01 | S. cerevisiae deletion strains, locus YHR030C, strain SLT2, active compounds read low 1.01 | S. cerevisiae deletion strains, locus YHR079C, strain IRE1 (second series), active compounds read low 1.03 | S. cerevisiae deletion strains, locus YHR094C, strain hxt1, active compounds read low 1.01 | S. cerevisiae deletion strains, locus YHR129C, strain ARP1, active compounds read low 1.01 | S. cerevisiae deletion strains, locus YHR142W, strain chs7, active compounds read low 1.02 | S. cerevisiae deletion strains, locus YHR200W, strain rpn10, active compounds read low 1.02 | S. cerevisiae deletion strains, locus YIL066C, strain RNR3, active compounds read low 1.02 | S. cerevisiae deletion strains, locus YIL073C, strain SPO22, active compounds read low 1.07 | S. cerevisiae deletion strains, locus YIL125W, strain kgd1, active compounds read low 1.02 | S. cerevisiae deletion strains, locus YIR030C, strain dcg1, active compounds read low 1.01 | S. cerevisiae deletion strains, locus YJL092W, strain hpr5, active compounds read low 1.02 | S. cerevisiae deletion strains, locus YJL095W, strain BCK1 (second series), active compounds read low 1.01 | S. cerevisiae deletion strains, locus YJL095W, strain BCK1, active compounds read low 1.01 | S. cerevisiae deletion strains, locus YJL115W, strain asf1, active compounds read low 0.991 | S. cerevisiae deletion strains, locus YJL129C, strain trk1, active compounds read low 1 | S. cerevisiae deletion strains, locus YJL134W, strain LCB3, active compounds read low 1.01 | S. cerevisiae deletion strains, locus YJL154C, strain vps35, active compounds read low 1.01 | S. cerevisiae deletion strains, locus YJL164C, strain tpk1, active compounds read low 1 | S. cerevisiae deletion strains, locus YJL166W, strain qcr8, active compounds read low 0.985 | S. cerevisiae deletion strains, locus YJL168C, strain set2, active compounds read low 1.01 | S. cerevisiae deletion strains, locus YJL187C, strain SWE1 (second series), active compounds read low 1.03 | S. cerevisiae deletion strains, locus YJR043C, strain POL32, active compounds read low 1 | S. cerevisiae deletion strains, locus YKL009W, strain mrt4, active compounds read low 1.04 | S. cerevisiae deletion strains, locus YKL068W, active compounds read low 1.01 | S. cerevisiae deletion strains, locus YKL085W, strain MDH1 (second series), active compounds read low 1 | S. cerevisiae deletion strains, locus YKL085W, strain MDH1, active compounds read low 1 | S. cerevisiae deletion strains, locus YKL160W, strain elf1, active compounds read low 0.998 | S. cerevisiae deletion strains, locus YKR001C, strain vps1, active compounds read low 1.01 | S. cerevisiae deletion strains, locus YKR026C, strain gcn3, active compounds read low 0.991 | S. cerevisiae deletion strains, locus YKR091W, strain srl3, active compounds read low 1.01 | S. cerevisiae deletion strains, locus YLL001W, strain dnm1, active compounds read low 0.994 | S. cerevisiae deletion strains, locus YLL026W, active compounds read low 1.01 | S. cerevisiae deletion strains, locus YLL041C, strain sdh2, active compounds read low 1.01 | S. cerevisiae deletion strains, locus YLR027C, strain aat2, active compounds read low 1.01 | S. cerevisiae deletion strains, locus YLR039C, strain RIC1, active compounds read low 1.02 | S. cerevisiae deletion strains, locus YLR058C, strain SHM2, active compounds read low 1.02 | S. cerevisiae deletion strains, locus YLR102C, strain apc9, active compounds read low 1.02 | S. cerevisiae deletion strains, locus YLR221C, strain rsa3, active compounds read low 1 | S. cerevisiae deletion strains, locus YLR258W, strain gsy2, active compounds read low 1.01 | S. cerevisiae deletion strains, locus YLR262C, strain YPT6 (second series), active compounds read low 1 | S. cerevisiae deletion strains, locus YLR262C, strain YPT6, active compounds read low 1.08 | S. cerevisiae deletion strains, locus YLR268W, strain sec22, active compounds read low 1.02 | S. cerevisiae deletion strains, locus YLR320W, strain mms22, active compounds read low 1.01 | S. cerevisiae deletion strains, locus YLR330W, strain CHS5, active compounds read low 1.01 | S. cerevisiae deletion strains, locus YLR342W, strain FKS1 (second series), active compounds read low 0.995 | S. cerevisiae deletion strains, locus YLR342W, strain FKS1, active compounds read low 1.01 | S. cerevisiae deletion strains, locus YLR357W, strain rsc2, active compounds read low 0.989 | S. cerevisiae deletion strains, locus YLR370C, strain arc18, active compounds read low 1.01 | S. cerevisiae deletion strains, locus YLR371W, strain rom2, active compounds read low 1.03 | S. cerevisiae deletion strains, locus YLR384C, strain iki3, active compounds read low 1.01 | S. cerevisiae deletion strains, locus YLR418C, strain cdc73, active compounds read low 1.05 | S. cerevisiae deletion strains, locus YML016C, strain PPZ1, active compounds read low 1.01 | S. cerevisiae deletion strains, locus YML032C, strain rad52, active compounds read low 1.01 | S. cerevisiae deletion strains, locus YML120C, strain ndi1, active compounds read low 0.999 | S. cerevisiae deletion strains, locus YML124C, strain tub3, active compounds read low 1.04 | S. cerevisiae deletion strains, locus YMR058W, strain fet3, active compounds read low 0.998 | S. cerevisiae deletion strains, locus YMR078C, strain ctf18, active compounds read low 1.03 | S. cerevisiae deletion strains, locus YMR125W, strain sto1, active compounds read low 1.01 | S. cerevisiae deletion strains, locus YMR129W, active compounds read low 0.984 | S. cerevisiae deletion strains, locus YMR205C, strain PFK2, active compounds read low 0.995 | S. cerevisiae deletion strains, locus YMR223W, strain ubp8, active compounds read low 1.02 | S. cerevisiae deletion strains, locus YMR231W, strain pep5, active compounds read low 1 | S. cerevisiae deletion strains, locus YMR263W, strain SAP30, active compounds read low 1.01 | S. cerevisiae deletion strains, locus YMR307W, strain GAS1, active compounds read low 1.04 | S. cerevisiae deletion strains, locus YNL067W, strain RPL9B, active compounds read low 1.03 | S. cerevisiae deletion strains, locus YNL071W, strain lat1, active compounds read low 1.02 | S. cerevisiae deletion strains, locus YNL128W, strain TEP1, active compounds read low 1.03 | S. cerevisiae deletion strains, locus YNL153C, strain GIM3, active compounds read low 1.02 | S. cerevisiae deletion strains, locus YNL209W, strain ssb2, active compounds read low 1 | S. cerevisiae deletion strains, locus YNL233W, strain BNI4, active compounds read low 1.01 | S. cerevisiae deletion strains, locus YNL248C, strain rpa49, active compounds read low 1.08 | S. cerevisiae deletion strains, locus YNL250W, strain rad50, active compounds read low 1.01 | S. cerevisiae deletion strains, locus YNL271C, strain bni1, active compounds read low 1.03 | S. cerevisiae deletion strains, locus YNL298W, strain CLA4, active compounds read low 1.02 | S. cerevisiae deletion strains, locus YNL307C, strain MCK1, active compounds read low 1.02 | S. cerevisiae deletion strains, locus YNL322C, strain KRE1 (second series), active compounds read low 0.999 | S. cerevisiae deletion strains, locus YNR049C, strain mso1, active compounds read low 1 | S. cerevisiae deletion strains, locus YNR052C, strain pop2, active compounds read low 1.03 | S. cerevisiae deletion strains, locus YOL006C, strain TOP1, active compounds read low 0.995 | S. cerevisiae deletion strains, locus YOL012C, strain htz1 0.978 | S. cerevisiae deletion strains, locus YOL147C, strain pex11, active compounds read low 1.02 | S. cerevisiae deletion strains, locus YOR001W, strain rrp6, active compounds read low 1.02 | S. cerevisiae deletion strains, locus YOR061W, strain CKA2, active compounds read low 1.02 | S. cerevisiae deletion strains, locus YOR069W, strain VPS5, active compounds read low 1.01 | S. cerevisiae deletion strains, locus YOR070C, strain gyp1, active compounds read low 1 | S. cerevisiae deletion strains, locus YOR080W, strain dia2, active compounds read low 0.984 | S. cerevisiae deletion strains, locus YOR083W, strain WHI5, active compounds read low 1 | S. cerevisiae deletion strains, locus YOR106W, strain vam3, active compounds read low 1.02 | S. cerevisiae deletion strains, locus YOR136W, strain idh2, active compounds read low 1.03 | S. cerevisiae deletion strains, locus YOR144C, strain elg1, active compounds read low 1.03 | S. cerevisiae deletion strains, locus YOR184W, strain ser1, active compounds read low 1.01 | S. cerevisiae deletion strains, locus YOR265W, strain rbl2, active compounds read low 1 | S. cerevisiae deletion strains, locus YOR270C, strain vph1, active compounds read low 1.04 | S. cerevisiae deletion strains, locus YOR290C, strain snf2, active compounds read low 0.994 | S. cerevisiae deletion strains, locus YOR316C, strain cot1, active compounds read low 1.02 | S. cerevisiae deletion strains, locus YPL051W, strain arl3, active compounds read low 1.01 | S. cerevisiae deletion strains, locus YPL078C, strain atp4, active compounds read low 0.992 | S. cerevisiae deletion strains, locus YPL106C, strain sse1, active compounds read low 0.988 | S. cerevisiae deletion strains, locus YPL240C, strain hsp82, active compounds read low 0.999 | S. cerevisiae deletion strains, locus YPR119W, strain clb2, active compounds read low 1.02 | S. cerevisiae deletion strains, locus YPR141C, strain kar3, active compounds read low 1.03 | S. cerevisiae deletion strains, locus YPR163C, strain tif3, active compounds read low 1.03 | S. cerevisiae deletion strains, locus YPR167C, strain met16, active compounds read low 1.06 | S. cerevisiae deletion strains, strain wtn01, active compounds read low 1.01 | S. cerevisiae strains, strain wild type, active compounds read low 1.01
